A short description of assay [1]: compounds binding Alexa647 anti-His antibody – biochemical, small-molecule microarray, 635 nm fluorescence, artefact control for SMM control protein annotation, primary screen (AID 1128).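 Further: score merges feature fluorescence with signal-to-noise for each printed compound spot.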 The following applies: higher = more signal.
Assay [2] has as its system Human papillomavirus type 1a E7 protein (residues 1-88). The assay can be described thus: HPV1a E7 small-molecule binders, primary screen, biochemical, small-molecule microarray, residues 1-88, 635 nm (AID 1129). The following applies: small-molecule microarray binding, fluorescence 635 nm; higher = more signal.
Assay [3] deals with Focal adhesion kinase 1 (Homo sapiens) (UniProt Q05397). In words: PTK2 protein binding on printed compound slides – biochemical, small-molecule microarray, 635/667 nm fluorescence, BSA, DTT, primary screen (AID 1130).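 Further: composite of spot emission at 667 nm and signal to noise over triplicate slides.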 Particulars: 635 nm fluorescence, higher = more signal.
Sequence of Focal adhesion kinase 1 (Homo sapiens) (Q05397 whole entry, looked up): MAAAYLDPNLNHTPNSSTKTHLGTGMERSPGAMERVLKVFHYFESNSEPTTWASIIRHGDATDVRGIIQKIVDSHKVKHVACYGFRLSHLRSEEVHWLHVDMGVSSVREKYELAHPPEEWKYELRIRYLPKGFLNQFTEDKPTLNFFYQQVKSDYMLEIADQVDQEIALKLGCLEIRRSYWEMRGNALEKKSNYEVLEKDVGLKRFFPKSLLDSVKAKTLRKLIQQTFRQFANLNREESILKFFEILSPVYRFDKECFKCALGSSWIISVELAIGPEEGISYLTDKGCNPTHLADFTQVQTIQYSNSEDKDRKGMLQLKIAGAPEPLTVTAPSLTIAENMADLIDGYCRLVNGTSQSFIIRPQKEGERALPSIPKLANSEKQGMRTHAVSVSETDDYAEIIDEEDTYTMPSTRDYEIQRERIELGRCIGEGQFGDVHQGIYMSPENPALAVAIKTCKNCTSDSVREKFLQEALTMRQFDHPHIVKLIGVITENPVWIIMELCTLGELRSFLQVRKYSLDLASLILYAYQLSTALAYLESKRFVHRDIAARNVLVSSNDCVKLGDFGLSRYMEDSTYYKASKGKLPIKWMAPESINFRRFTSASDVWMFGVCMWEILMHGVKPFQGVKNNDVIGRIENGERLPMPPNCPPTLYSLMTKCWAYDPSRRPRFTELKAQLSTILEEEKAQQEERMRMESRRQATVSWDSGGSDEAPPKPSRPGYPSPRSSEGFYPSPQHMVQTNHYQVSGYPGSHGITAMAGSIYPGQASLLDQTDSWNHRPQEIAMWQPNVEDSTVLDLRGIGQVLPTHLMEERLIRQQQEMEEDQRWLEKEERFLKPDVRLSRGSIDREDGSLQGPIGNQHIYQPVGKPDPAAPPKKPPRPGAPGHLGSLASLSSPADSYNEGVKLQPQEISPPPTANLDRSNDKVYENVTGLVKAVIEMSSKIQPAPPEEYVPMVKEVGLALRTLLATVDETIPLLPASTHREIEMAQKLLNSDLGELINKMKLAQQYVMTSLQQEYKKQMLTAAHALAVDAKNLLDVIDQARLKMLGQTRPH
The test system of assay [4] is Fibrinogen (Alexa647-labelled). The assay can be described thus: Alexa647-fibrinogen binding to printed small molecules – biochemical, small-molecule microarray, 635/667 nm fluorescence, artefact control for SMM control-protein annotation, profiling panel (AID 1131).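 Further: z-score merges 667 nm fluorescence with per-spot signal-to-noise over triplicate slides.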 Particulars: fibrinogen-A647 binding fluorescence, higher = more signal.
Assay [5] deals with Follistatin (Homo sapiens) (UniProt P19883). The assay can be described thus: FST protein binding to printed compounds – biochemical, small-molecule microarray, 635/667 nm fluorescence, primary screen (AID 1132). Particulars: 635 nm fluorescence, higher = more signal.
Sequence of Follistatin (Homo sapiens) (P19883 whole entry, looked up): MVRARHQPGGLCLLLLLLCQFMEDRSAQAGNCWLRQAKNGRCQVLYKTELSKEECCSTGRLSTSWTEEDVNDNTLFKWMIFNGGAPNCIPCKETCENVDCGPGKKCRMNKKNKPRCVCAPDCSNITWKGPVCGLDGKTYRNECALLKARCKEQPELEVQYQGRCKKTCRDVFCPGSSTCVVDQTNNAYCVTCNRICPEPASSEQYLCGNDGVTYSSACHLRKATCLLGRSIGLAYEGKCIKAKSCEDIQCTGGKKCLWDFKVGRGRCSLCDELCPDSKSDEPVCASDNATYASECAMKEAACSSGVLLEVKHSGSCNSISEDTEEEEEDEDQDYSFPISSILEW
Assay [6] addresses Fibroblast growth factor 2 (Homo sapiens) (UniProt P09038). In words: basic fibroblast growth factor binding to printed compounds – biochemical, small-molecule microarray, 635/667 nm fluorescence, primary screen (AID 1133). Particulars: FGF2, fluorescence 635/667, higher = more signal.
Assay [7] can be described thus: JC-1 mitochondrial potential readout, lung cancer cells – cell-based, A549, JC-1 fluorescence, basal, 24 h, 100 nL, profiling panel (AID 1138).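 Further: A549 lung adenocarcinoma cells under basal conditions with no added stimulus; test concentration not given here.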 The following applies: higher = more signal.
The subject of the next assay is Lefty1. The assay can be described thus: Lefty1 protein binding to printed compounds – biochemical, small-molecule microarray, 635/667 nm fluorescence, primary screen (AID 1139). Particulars: fluorescence 635/667, higher = more signal.
Assay [8] relates to wheat germ agglutinin (Triticum aestivum), Alexa647-labelled. In words: Alexa647-WGA lectin binding to printed small molecules – biochemical, small-molecule microarray, 635/667 nm fluorescence, artefact control for SMM control-protein annotation, profiling panel (AID 1140).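 Further: score merges 667 nm feature emission with signal to noise over triplicate slides.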 Particulars: WGA-A647 binding, 635 nm fluorescence, higher = more signal.
Assay [9] concerns the target Luciferin 4-monooxygenase (Photinus pyralis) (UniProt P08659). In words: inhibition of purified Photinus pyralis luciferase – biochemical, luminescence, purified enzyme, 2006 set, primary screen (AID 1141).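 Further: cell-free assay with purified firefly luciferase at 100 ng per well in PBS; test concentration not given here.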 Particulars: purified firefly luciferase, SteadyGlo luminescence, 30 min; higher = more signal, called active from +8 up or from −8 down.
Assay [10] relates to Wnt5a (protein binding on small-molecule microarray). The assay can be described thus: small molecules binding Wnt5a protein – biophysical, small-molecule microarray, 635/667 nm fluorescence, primary screen (AID 1142).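 Further: fluorescence read at 667 nm with signal to noise per printed feature.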 The following applies: 635 nm fluorescence, higher = more signal.
Assay [11] in a line: ATP-based viability of Huh7 replicon cells – cell-based, CellTiter-Glo luminescence, basal, 48 h, cytotoxicity control for HCV replication inhibitor project, primary screen (AID 1143).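 Further: Huh7 hepatoma cells carrying a hepatitis C replication reporter with no stimulus; test concentration not given here.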 The following applies: higher = more signal, called active from +8 up or from −8 down. For orientation: In antiviral work, replicon cells carry a viral genome segment that copies itself.
A short description of assay [12]: basal CRE-LacZ reporter activity in PC12 – cell-based, unstimulated, primary screen (AID 1145). Particulars: no forskolin, luminescence, 4.5 h, higher = more signal, called active from +8 up or from −8 down.
The nature of assay [13]: forskolin-driven CRE-LacZ activity in PC12 – cell-based, CRE-LacZ reporter, forskolin-stimulated, primary screen (AID 1146).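 Further: PC12 cells with 6xCRE LacZ reporter stimulated by forskolin 10 µM; beta-galactosidase reporter signal reflecting CREB driven transcription.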 The following applies: luminescence, 4.5 h, higher = more signal, called active from +8 up or from −8 down.
Assay [14] addresses Streptavidin (Streptomyces avidinii) (UniProt P22629). The assay can be described thus: compounds binding control protein streptavidin – biophysical, small-molecule microarray, 635/667 nm fluorescence, artefact control for SMM compound annotation, primary screen (AID 1147).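 Further: signal reflects streptavidin binding to arrayed compounds as a control protein.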 Particulars: higher = more signal.
The nature of assay [15]: probe aInhba binding on compound microarray – biochemical, small-molecule microarray, 635/667 nm fluorescence, primary screen (AID 1148).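 Further: score merges 667nm spot fluorescence with signal-to-noise for antibody binding to printed compounds.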 Particulars: higher = more signal.
Assay [16] deals with Torsin-1A (Homo sapiens) (UniProt O14656). In words: TOR1A wild-type binding on microarray – cell lysate, small-molecule microarray, lysate, 635/667 nm, primary screen (AID 1149). The following applies: COS7 hTOR1A-WT lysate, 635 nm fluorescence, higher = more signal.
Sequence of Torsin-1A (Homo sapiens) (O14656 whole entry, looked up): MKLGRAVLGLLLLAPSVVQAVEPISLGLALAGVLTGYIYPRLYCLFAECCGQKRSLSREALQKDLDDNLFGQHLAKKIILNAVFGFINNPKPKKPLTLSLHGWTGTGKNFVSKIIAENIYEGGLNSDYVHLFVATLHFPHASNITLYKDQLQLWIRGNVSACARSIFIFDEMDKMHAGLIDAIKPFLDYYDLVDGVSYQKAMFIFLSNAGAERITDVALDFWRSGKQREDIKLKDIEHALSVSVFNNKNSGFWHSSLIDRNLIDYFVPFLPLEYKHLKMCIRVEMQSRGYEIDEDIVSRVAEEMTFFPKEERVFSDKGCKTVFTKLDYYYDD
The target is the same in assay [17]. The assay can be described thus: torsin A mutant lysate binding on microarrays – cell lysate, small-molecule microarray, COS7 lysate, 635/667 nm fluorescence, primary screen (AID 1150).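 Further: score pools 667 nm emission and signal to noise measuring lysate protein binding.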 Particulars: COS7 hTOR1A mutant lysate, 635 nm fluorescence, higher = more signal.
The test system of assay [18] is Sonic hedgehog protein (Shh). The assay can be described thus: Sonic hedgehog microarray binding compounds – biochemical, small-molecule microarray, 635/667 nm fluorescence, primary screen (AID 1151).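 Further: Shh protein binding to compounds spotted on small-molecule microarray slides; score combines spot fluorescence intensity with signal-to-noise across triplicate slides.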 Particulars: 635 nm fluorescence, higher = more signal.

We go through 5 compounds from PubChem BioAssay.

Active and inactive are the calls of the source.

Sequence of Streptavidin (Streptomyces avidinii) (P22629 whole entry, looked up): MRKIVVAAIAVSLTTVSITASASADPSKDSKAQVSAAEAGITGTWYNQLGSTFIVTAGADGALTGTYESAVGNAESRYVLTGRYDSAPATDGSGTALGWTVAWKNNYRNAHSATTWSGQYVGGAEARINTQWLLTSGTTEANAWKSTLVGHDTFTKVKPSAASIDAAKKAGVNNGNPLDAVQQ
Sequence of Fibroblast growth factor 2 (Homo sapiens) (P09038 whole entry, looked up): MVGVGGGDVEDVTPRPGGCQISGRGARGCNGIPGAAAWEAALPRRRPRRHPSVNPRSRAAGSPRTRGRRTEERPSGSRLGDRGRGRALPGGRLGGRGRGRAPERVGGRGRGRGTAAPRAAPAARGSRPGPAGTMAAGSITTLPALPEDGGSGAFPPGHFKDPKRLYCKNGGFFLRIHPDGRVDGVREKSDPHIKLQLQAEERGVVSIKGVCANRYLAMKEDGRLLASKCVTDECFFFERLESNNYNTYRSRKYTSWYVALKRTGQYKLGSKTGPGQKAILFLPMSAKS
Sequence of Luciferin 4-monooxygenase (Photinus pyralis) (P08659 whole entry, looked up): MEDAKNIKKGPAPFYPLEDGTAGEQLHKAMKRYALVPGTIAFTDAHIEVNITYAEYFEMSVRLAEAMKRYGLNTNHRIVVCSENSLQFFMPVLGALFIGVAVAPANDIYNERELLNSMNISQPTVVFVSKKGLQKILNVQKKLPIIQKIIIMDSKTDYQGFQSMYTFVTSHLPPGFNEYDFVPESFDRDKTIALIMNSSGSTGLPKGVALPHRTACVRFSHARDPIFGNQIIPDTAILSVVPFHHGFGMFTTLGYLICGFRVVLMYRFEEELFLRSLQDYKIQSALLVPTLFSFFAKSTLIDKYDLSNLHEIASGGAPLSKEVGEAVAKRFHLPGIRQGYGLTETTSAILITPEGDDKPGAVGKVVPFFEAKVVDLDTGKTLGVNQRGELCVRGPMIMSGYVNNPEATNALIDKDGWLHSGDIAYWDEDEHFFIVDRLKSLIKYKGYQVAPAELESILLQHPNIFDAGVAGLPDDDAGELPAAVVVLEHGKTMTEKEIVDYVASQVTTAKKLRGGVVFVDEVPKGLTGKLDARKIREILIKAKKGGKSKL

Regarding `CCCC[C@H]1OB(O)C[C@H]2C1=C(COC)C[C@H]1C(=O)N(Cc3ccccc3)C(=O)[C@H]12`, the composite z-score is -0.438 in assay [1]; 0.422 in assay [2]; 0.112 in assay [3]; 0.575 in assay [4]; 0.935 in assay [5]; 1.18 in [6]. The composite z-score with Lefty1 was 0.499; in assay [8] it was 0.552; in assay [10] it was 0.192; in [14] it was -0.098; in assay [15] it was 0.124; in the assay with Torsin-1A (Homo sapiens) [16], -0.0377. Moreover, the composite z-score with Torsin-1A (Homo sapiens) [17] was found to be 0.37; in assay [18] it was 0.329. In addition, the z-score is 1.03 in assay [7]; -1.22 (inactive) in assay [9]; -0.273 (inactive) in assay [11]; 0.307 (inactive) in assay [12]; -1.76 (inactive) in assay [13].
In the case of `NC(=O)NCC#Cc1ccc2c(c1)[C@]1(C(=O)N2)[C@H](C(=O)N2CCCCCCC2)[C@H]2C(=O)O[C@H](c3ccccc3)[C@H](c3ccccc3)N2[C@@H]1c1ccccc1OCCO`, the composite z-score amounted to 1.03 in assay [1]; 1.27 in [2]; 2.88 in [3]; 0.743 in [4]; 1.51 in assay [5]; 0.0779 in assay [6]. The composite z-score was 1.32 in the assay with Lefty1; 1.59 in [8]; 1.58 in [10]; 3.38 in [14]; 2.01 in assay [15]; 1.73 with Torsin-1A (Homo sapiens) [16]. The composite z-score in the assay with Torsin-1A (Homo sapiens) [17] amounted to 1.53; in assay [18] it was 0.81. The z-score in assay [7] was 0.209; in assay [9], -0.984 (inactive); in assay [11], -0.481 (inactive); in assay [12], -0.348 (inactive); in assay [13], -1.18 (inactive).
As for `CO[C@]12C=C(Br)[C@@H](C[C@@H]1c1ccccc1)[C@@]1(CO1)C2=O`, the composite z-score is -0.22 in [1]; -0.0095 in assay [2]; -0.259 in assay [3]; -0.0226 in assay [4]; 0.931 in [5]; 0.6 in [6]. Further, the composite z-score in the assay on Lefty1 is 0.41; in assay [8] it was -0.297; in [10], -0.002; in assay [14], 0.4; in assay [15], -0.0221; with Torsin-1A (Homo sapiens) [16], 0.271. The composite z-score with Torsin-1A (Homo sapiens) [17] came to 0.309; in assay [18], 0.522. Moreover, the z-score is 0.704 in [7]; -0.876 (inactive) in assay [9]; -1.7 (inactive) in [11]; -0.323 (inactive) in assay [12]; 2 (inactive) in [13].
In the case of `CC(C)[Si]1(C(C)C)O[C@@H](c2ccccc2)c2cc(C3CC3)nc(-c3ccc(Oc4ccccc4)cc3)c21`, the composite z-score in assay [1] was -1.14; in assay [2], -0.889; in assay [3], -0.323; in [4], -0.812; in assay [5] it was -0.591; in assay [6] it was -0.192. The composite z-score in the assay with Lefty1 is -0.315; in assay [8] it was -1.33; in assay [10] it was -0.217; in assay [14], -0.646; in [15], -0.0082; with Torsin-1A (Homo sapiens) [16], -0.617. Besides, the composite z-score was -0.0373 in the assay with Torsin-1A (Homo sapiens) [17] and -0.239 in assay [18]. The z-score in [7] was 1.55; in assay [9], -0.626 (inactive); in [11] it was -0.313 (inactive); in assay [12], 0.0176 (inactive); in assay [13], -0.59 (inactive).
For the compound `C=CC[C@]1(C(N)=O)N=C(c2ccc(OCCCO)cc2)O[C@H]1c1ccccc1CN=[N+]=[N-]`, the composite z-score in [1] was 3.2; in assay [2], 0.928; in assay [3] it was 0.409; in assay [4], 1.01; in assay [5], 0.653; in assay [6] it was -0.373. Moreover, the composite z-score in the assay on Lefty1 is -0.484; in assay [8], 1.43; in assay [10], 0.151; in assay [14], 1.42; in assay [15] it was -0.0093; in the assay with Torsin-1A (Homo sapiens) [16], 1.69. The composite z-score with Torsin-1A (Homo sapiens) [17] is 0.96; in assay [18], -0.373. Further, the z-score in assay [7] was 0.766; in [9], -1.47 (inactive); in [11], -4.28 (inactive); in assay [12], 1.54 (inactive); in assay [13], -1.31 (inactive).
